Compound activity from PubChem BioAssay.
The list is not random: actives were taken first. Their share in the collection is about 3.4%.
FBW7 act – FBW7 E3 ligase activators, primary screen, biochemical, AlphaScreen, human; normalized activity (activation), % at 26.1 µM; AlphaScreen FBW7–phospho-cyclin E peptide binding, activator screen; F-box/WD repeat-containing protein 7 (Homo sapiens), Q969H0; 650,000 compounds, 0.13% hits; AID 1259310, 2017; in the data active = normalized activity above about 1.9%;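 also: purified mutant Fbw7 with reduced substrate affinity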
Target sequence (Q969H0 whole entry, looked up): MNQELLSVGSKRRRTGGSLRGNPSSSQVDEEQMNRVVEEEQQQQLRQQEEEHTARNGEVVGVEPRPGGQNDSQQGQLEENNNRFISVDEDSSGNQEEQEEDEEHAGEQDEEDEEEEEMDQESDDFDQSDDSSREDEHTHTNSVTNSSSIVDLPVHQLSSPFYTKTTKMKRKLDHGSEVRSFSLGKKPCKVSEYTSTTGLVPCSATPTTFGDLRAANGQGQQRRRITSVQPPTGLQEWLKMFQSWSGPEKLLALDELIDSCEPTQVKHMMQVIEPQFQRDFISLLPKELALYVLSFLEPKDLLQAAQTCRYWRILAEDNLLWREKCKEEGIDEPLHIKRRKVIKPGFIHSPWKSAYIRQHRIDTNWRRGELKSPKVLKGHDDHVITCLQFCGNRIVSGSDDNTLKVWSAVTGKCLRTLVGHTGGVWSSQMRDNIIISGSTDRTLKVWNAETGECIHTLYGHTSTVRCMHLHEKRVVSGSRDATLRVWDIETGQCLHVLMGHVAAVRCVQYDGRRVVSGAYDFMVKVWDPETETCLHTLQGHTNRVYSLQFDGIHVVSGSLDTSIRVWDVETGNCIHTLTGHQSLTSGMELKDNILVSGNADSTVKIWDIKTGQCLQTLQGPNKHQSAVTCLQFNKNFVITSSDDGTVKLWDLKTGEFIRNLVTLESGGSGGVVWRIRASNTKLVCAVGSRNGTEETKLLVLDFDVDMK
MITF inh – MITF inhibitors, primary screen, biochemical, AlphaScreen, human | Microphthalmia-associated transcription factor (Homo sapiens), O75030 | inhibition, % at 2.6 µM | AID 1259374, 2018 | AlphaScreen MITF homodimerization, bead proximity signal | 650,000 compounds, 0.91% hits; in the data active = inhibition above about 50%
GPR151 activ – activators of human GPR151, primary screen, cell-based, PathHunter beta-arrestin, luminescence. AID 1508602, 2020. PathHunter beta-arrestin GPR151 cells. G-protein coupled receptor 151 (Homo sapiens), Q8TDV0. 650,000 compounds, 1% hits. activation, % at 11.2 µM; in the data active = activation above about 4.9%
TEAD-YAP block – TEAD-YAP interaction inhibition, primary screen, TEAD-YAP interaction inhibitor project, luminescence, HEK-TIYL cells. 640,000 compounds, 1.4% hits. inhibition, % at 9.12 µM. TEAD-Gal4/YAP UAS-luciferase luminescence; in the data active = inhibition above about 32%
MITF confirm – MITF inhibitors, retest of hits, confirmation, biochemical, AlphaScreen, triplicate; shares compounds with MITF inh; AlphaScreen MITF homodimerization, biotin/His-MITF beads; inhibition, % at 2.6 µM; 4,700 compounds, 16% hits;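 active = inhibition above a cutoff derived from the DMSO control wells, cut at about 28% in these data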;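 also: inhibitors lower the bead chemiluminescence by keeping MITF from dimerizing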
AS interf DR – AlphaScreen optical interference compounds, dose response, counter-screen, biochemical, HTS; shares compounds with MITF inh; AlphaScreen optical interference counterscreen, cell-free; IC50, µM; 480 compounds, 6% hits; AID 1259373, 2018; call rule not given here
AS interf ctr – AlphaScreen optical interference compounds, counter-screen for MITF inhibitor project, biochemical, triplicate; shares compounds with MITF inh; LysRS AlphaScreen counterscreen, signal interference; inhibition, % at 2.6 µM; 4,700 compounds, 7.6% hits;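 active = inhibition above a cutoff derived from the DMSO control wells, cut at about 30% in these data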
Of the large screens only hits and unclear results are named; the others gave an inactive call (follow-up assays come after a bar, where shown).

CC(C)C1Nc2c(C(=O)O)cccc2C2C=CCC21 (configuration not stated)	none
COc1ccc(CN2CCN(Cc3cccnc3)CC2)c(OC)c1OC	MITF inh 81.3 | MITF confirm inactive | AS interf ctr inactive
Cc1ccc(C)c(NC(=O)CC(NCCN)C(=O)O)c1 (configuration not stated)	MITF inh 81 | MITF confirm 36 | AS interf ctr 58
COc1ccccc1NC(=O)CSc1nnc(NC(=O)CC(C)(C)C)s1	none
O=C(CN1CCSCC1)N/N=C/c1cccc(C(F)(F)F)c1	MITF inh 56 | MITF confirm inactive | AS interf ctr inactive
COc1ccc(C2C3(C#N)C(N)=NC(OC)(OC)C23C#N)c(OC)c1OC (configuration not stated)	none
CC(O)CNc1nc2c(c(=O)n(Cc3ccccc3F)c(=O)n2C)n1C (configuration not stated)	MITF inh 61 | MITF confirm inactive | AS interf ctr inactive
COc1ccc(CN2CCN(Cc3ccco3)CC2)c(OC)c1OC	MITF inh 55 | MITF confirm inactive | AS interf ctr inactive
COC(=O)c1ccccc1NC(=O)CN(c1ccccc1OC)S(C)(=O)=O	none
Cc1ccc(Nc2nc(N3CCOCC3)c3ccccc3n2)cc1Cl	none
C=CCOc1ccc2c3c(c(=O)oc2c1C)CCC3	MITF inh 54 | MITF confirm inactive | AS interf ctr inactive
Oc1ccc(CNc2ccccc2)c2cccnc12	MITF inh 73 | MITF confirm 44 | AS interf ctr 80
CCC(C)NCCOc1cccc(Br)c1 (configuration not stated)	MITF inh 61 | MITF confirm 45 | AS interf DR inactive | AS interf ctr inactive
CC(C)(C)c1nc2scc(-c3ccccc3)c2c(=O)o1	none
CCOC(=O)C1CCCN(Cc2c(F)cccc2Cl)C1 (configuration not stated)	MITF inh 54 | MITF confirm inactive | AS interf ctr inactive
Cc1nc(NCCCn2ccnc2)c2c(-c3cccs3)csc2n1	MITF inh 64.3 | MITF confirm inactive | AS interf ctr inactive
CCN1CCN(CCCOc2ccc(CCC(C)=O)cc2)CC1	MITF inh 56 | MITF confirm inactive | AS interf ctr inactive
N#Cc1ccc(COC(=O)c2nc(Cl)ccc2Cl)cc1	none
CC1=NN(c2ccccc2)C(=O)C1C(c1ccccc1[N+](=O)[O-])C(C#N)C#N (configuration not stated)	MITF inh 52 | MITF confirm inactive | AS interf ctr inactive
CC(O)C(=O)N/N=C/C=C/c1ccc([N+](=O)[O-])o1 (configuration not stated)	MITF inh 55.1 | MITF confirm 70.6 | AS interf DR inactive | AS interf ctr inactive
O=C(c1ccccc1)c1ccc(OCCN2CCOCC2)cc1	MITF inh 82.9 | MITF confirm inactive | AS interf ctr inactive
C=CCc1ccc(OCCN(C)C)c(OC)c1	MITF inh 82 | MITF confirm inactive | AS interf ctr inactive
O=[N+]([O-])c1ccccc1CN1CCCCCC1	none
O=C(C(c1ccccc1)c1ccccc1)N1CCN(Cc2ccc(F)cc2)CC1	MITF inh 61.9 | MITF confirm inactive | AS interf ctr inactive
COc1ccccc1CN1CCN(Cc2cccc3ccccc23)CC1	MITF inh 85.5 | MITF confirm inactive | AS interf ctr inactive
C=CCc1cccc(/C=N/NC(=O)CNc2ccc(Br)cc2)c1O	none
COc1cccc(CN2CCC(N3CCN(c4ccccc4F)CC3)CC2)c1	MITF inh 72.5 | MITF confirm inactive | AS interf ctr inactive
CC1CN(CCOc2ccc(Br)cc2Cl)CC(C)O1 (configuration not stated)	MITF inh 51 | MITF confirm inactive | AS interf ctr inactive
Cc1ccc2[nH]c(=O)c(=O)[nH]c2c1	MITF inh 82 | MITF confirm 53 | AS interf DR inactive | AS interf ctr inactive
Oc1ccc(Cn2ccnc2)c2cccnc12	MITF inh 108.6 | MITF confirm 112.2 | AS interf ctr 99.8
Cc1ccc(-n2c(SCC(=O)NCc3ccccc3)nc3n[nH]c(C)c3c2=N)cc1Cl	none
Cc1cc(Br)ccc1OCC(=O)N(C(C)C)C(C)C	none
Cc1ccc(CCNC(=O)NCc2noc3ccccc23)cc1	none
O=C(c1ccc(C(F)(F)F)cc1)N1CCOc2ccc(C(O)c3ccccn3)cc2C1 (configuration not stated)	none
CCCC(C)COC(=O)C1=C(C)NC(=O)NC1c1cc(OC)ccc1OC (configuration not stated)	none
CCc1ccc(NC(=O)Cn2nnc(C(=O)OC)c2C(=O)OC)cc1	MITF inh 52 | MITF confirm inactive | AS interf ctr inactive
NCC(=O)Nc1c2c(nc3c1CCC3)CCC2	MITF inh 62 | MITF confirm inactive | AS interf ctr inactive
Oc1ccc(Cl)c2cccnc12	none
O=c1ccc2cc(S(=O)(=O)NCc3ccco3)ccc2o1	none
C=CCN(CC=C)CCOc1ccc(C(=O)OC)cc1	MITF inh 51 | MITF confirm inactive | AS interf ctr inactive
Clc1ccc(CN2CCN(Cc3ccccn3)CC2)cc1	MITF inh 62.7 | MITF confirm inactive | AS interf ctr inactive
CCOC(=O)c1ccc(-n2c(=O)c(C#N)cc3c(=O)n4cccc(C)c4nc32)cc1	none
CCN1C(=O)/C(=C\C=C2\CCCN2C)OC1=S	none
COCC(=O)NCC1CCC2(CCN(Cc3ccc(N(C)c4ccccc4)cc3)CC2)O1 (configuration not stated)	none
CC(C)C(=O)N1CCN(CC(O)COc2ccccc2C(C)C)CC1 (configuration not stated)	MITF inh 52 | MITF confirm inactive | AS interf ctr inactive
CCOC(=O)C1CCCN(C(=O)Cc2c(F)cccc2Cl)C1 (configuration not stated)	none
COc1ccc(CN(Cc2cc3cc(C)ccc3n3nnnc23)C(=O)C2CCC2)cc1	none
CS(=O)(=O)c1ccc2nc(NC(=O)COc3ccc(Cl)cc3Cl)sc2c1	MITF inh 74.0 | MITF confirm inactive | AS interf ctr inactive
O=C(CS(=O)(=O)c1ccccc1)Nc1nc(-c2ccc3ccccc3c2)cs1	none
O=C(CN1C(=O)c2cccc([N+](=O)[O-])c2C1=O)Nc1ccccc1OC(F)F	none
